# Laboratory results: PubChem BioAssay (NCATS)
# Records with an inconclusive call do not appear. Entries that show only a call come without a potency. Calls of active or inactive are those of the source. The call rests on the fitted dose curve; in most records, active means well fitted curve in the direction sought with a large enough effect; inconclusive means small, poorly fitted or top-dose-only effect, or another doubt; inactive means no such curve, though single readings can be large; an effect the other way counts as inactive or inconclusive.
# Experiments:
# [1] = tested on: Nanoluciferase (engineered Oplophorus gracilirostris luciferase); test: Primary Nanoluciferase (NLuc) qHTS assay for identification of artifact compounds. (AID 1845222); further: series mostly up to about 54 µM
# In short: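 Luminescence read-out of secreted NLuc in S16 cell conditioned medium (1:55); compounds tested with 15 min RT preincubation, then Nano-Glo substrate 1:100, 5 min. % inhibition vs no-enzyme and DMSO controls, 4-parameter Hill fit.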
# [2] = Primary redox qHTS assay for identification of artifact compounds. (AID 1845223); further: potency means the concentration at half of the fitted maximal effect
# In short: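 Redox-cycling detection via DTT (250 uM final) oxidation coupled to Amplex Red (25 uM)/HRP (250 mU/mL) in HBSS. 15 min preincubation plus 30 min after DTT, room temperature. Ex/Em 525/598 nm; 4-parameter Hill fit against DMSO and 10 uM DA3003.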
Structure (SMILES),Potency [1],Potency [2],"activity, negative = inhibition [1]",redox activity (% of DA3003) [2]
C/C=C(\C)C(=O)O[C@H]1C=CC(=O)O[C@H]1/C=C/[C@H](O)[C@@H](C)O,inactive,inactive,,
C[C@@H]1O[C@@H](O[C@H]2[C@H](Oc3cc(O)c(C(=O)CCc4ccc(O)cc4)c(O)c3)O[C@H](CO)[C@@H](O)[C@@H]2O)[C@H](O)[C@H](O)[C@H]1O,inactive,10.6 µM (active),,
COC(=O)[C@@H](NC(=O)[C@H](CC(C)C)NC(=O)N(Cc1ccccc1)C[C@@H](O)[C@H](Cc1ccccc1)NC(=O)OC(C)(C)C)C(C)C,,,-4.83% [at 11.6 µM] (inactive),19.1% [at 11.5 µM] (inactive)
CC1(O)CC(O)C2C(C(=O)O)=COC(OC3OC(CO)C(O)C(O)C3OC(=O)/C=C/c3ccc(O)cc3)C21 (stereo not drawn),inactive,inactive,,
C/C=C(/C)C(=O)O[C@@H]1C[C@@H](OC(=O)/C(C)=C\C)[C@@]2(C)C3C(=O)C=C(C)C2C3C1(C)C,inactive,inactive,,
CC1=CC[C@@]2(C)CC[C@@](O)(C(C)C)[C@@H]2[C@@H](O)C1,inactive,inactive,,
COc1ccc(C2(O)c3ccccc3NC(=O)C2OC)cc1 (stereo not drawn),inactive,inactive,,
CCC(C)C(C(=O)O)N1Cc2c(OCC=C(C)C)c(C)c(OC)c(C(=O)O)c2C1=O (stereo not drawn),inactive,inactive,,
COc1cc(CCCO)ccc1O[C@@H]1O[C@H](CO)[C@@H](O)[C@H](O)[C@H]1O,inactive,inactive,,
Cc1cn2cc(CC(=O)N3CCC4(CC3)CN(Cc3ccc(-n5nccn5)cc3Cl)C4)nc2s1,inactive,inactive,,
COc1cc2c(cc1O)CC(O)(CO)C(CO)C2c1ccc(OC2OC(CO)C(O)C(O)C2O)c(OC)c1 (stereo not drawn),inactive,inactive,,
CC(=O)OC[C@]12[C@H](OC(C)=O)[C@H](OC(=O)c3ccccc3)[C@@H]3[C@@H](OC(C)=O)[C@]1(OC3(C)C)[C@H](C)C[C@H](OC(=O)c1ccccc1)[C@@H]2OC(=O)c1ccccc1,inactive,inactive,,
C=C1C[C@]23C[C@H]1CC[C@H]2[C@]1(C)CC[C@H](O)[C@@](C)(C(=O)O)[C@H]1[C@@H]3C(=O)O,inactive,inactive,,
Nc1c(-c2ccccc2)nc(Cl)c2c(O)n[nH]c(=O)c12,inactive,inactive,,
C/C=C(\C)C(=O)OC1CC2C(CC=C3CC(OC4CC(OC)C(OC5CC(OC)C(OC6CC(OC)C(OC7CC(OC)C(OC8CC(OC)C(OC9OC(CO)C(O)C(O)C9O)C(C)O8)C(C)O7)C(C)O6)C(C)O5)C(C)O4)CCC32C)C2(O)CCC(C(C)=O)C12C (stereo not drawn),,,4.2% [at 11.6 µM] (inactive),12.2% [at 11.5 µM] (inactive)
C[C@]12CCC[C@](C)(C(=O)O)C1[C@@H](O)[C@@H](O)C13CC(CCC12)C(CO)(O[C@@H]1O[C@H](CO)[C@@H](O)[C@H](O)[C@H]1O)C3 (stereo partly drawn),inactive,inactive,,
C[C@@H]1O[C@@H](O[C@H]2[C@H](O[C@H]3[C@H](O[C@H]4CC[C@@]5(C)C(CC[C@]6(C)C5CC=C5[C@@H]7CC(C)(C)C[C@@H](O)[C@]7(C)CC[C@]56C)[C@@]4(C)CO)O[C@H](C(=O)O)[C@@H](O)[C@@H]3O)O[C@H](C(=O)O)[C@H](O)[C@@H]2O)[C@H](O)[C@H](O)[C@H]1O (stereo partly drawn),,,0% [at 11.6 µM] (inactive),-2.66% [at 11.5 µM] (inactive)
O=C(/C=C/c1ccc(O)cc1)OCC1OC(O)C(OC2OC(CO)C(O)C(O)C2O)C(O)C1O (stereo not drawn),inactive,inactive,,
CC1(C)CC[C@]2(C(=O)O)CC[C@]3(C)C(=CCC4[C@@]5(C)CC[C@H](O[C@@H]6O[C@H](C(=O)O)[C@@H](O)[C@H](O)[C@H]6O)C(C)(C)C5CC[C@]43C)C2C1 (stereo partly drawn),inactive,inactive,,
COc1cc(O)cc2c1C(=O)OC(C)C2 (stereo not drawn),inactive,inactive,,
COC(=O)c1ccccc1O[C@@H]1O[C@H](CO[C@@H]2OC[C@@H](O)[C@H](O)[C@H]2O)[C@@H](O)[C@H](O)[C@H]1O,inactive,inactive,,
CC(=O)N[C@H](Cc1c[nH]c2ccccc12)C(=O)OCc1cc(C(F)(F)F)cc(C(F)(F)F)c1,inactive,inactive,,
CN1CCN(C2=Nc3ccccc3Nc3ccc(O)cc32)CC1,inactive,inactive,,
CC(C)=CCC[C@@](C)(O)[C@H]1CC[C@]2(C)[C@@H]1[C@H](O)CC1[C@@]3(C)CC[C@H](O[C@@H]4O[C@H](CO)[C@@H](O)[C@H](O)[C@H]4O[C@@H]4O[C@H](CO)[C@@H](O)[C@H](O)[C@H]4O)C(C)(C)[C@@H]3CC[C@]12C (stereo partly drawn),inactive,inactive,,
